Rows were chosen to be rich in hits. Some 10% of all compounds tested hit in one or more screens of this group.
Luciferase inh: blocks purified firefly luciferase enzyme activity | purified P. pyralis luciferase, luminescence, biochemical | Potency, µM (titrated, usually from 115 µM), hits mostly inhibitors | actives 2.5% (n = 76,000) | AID 1347043; note: % is set by controls: 0 for no effect and ±100 for the full control effect; nearly all actives have a fitted effect of over 65% in size
Target sequence (P08659 whole entry, looked up): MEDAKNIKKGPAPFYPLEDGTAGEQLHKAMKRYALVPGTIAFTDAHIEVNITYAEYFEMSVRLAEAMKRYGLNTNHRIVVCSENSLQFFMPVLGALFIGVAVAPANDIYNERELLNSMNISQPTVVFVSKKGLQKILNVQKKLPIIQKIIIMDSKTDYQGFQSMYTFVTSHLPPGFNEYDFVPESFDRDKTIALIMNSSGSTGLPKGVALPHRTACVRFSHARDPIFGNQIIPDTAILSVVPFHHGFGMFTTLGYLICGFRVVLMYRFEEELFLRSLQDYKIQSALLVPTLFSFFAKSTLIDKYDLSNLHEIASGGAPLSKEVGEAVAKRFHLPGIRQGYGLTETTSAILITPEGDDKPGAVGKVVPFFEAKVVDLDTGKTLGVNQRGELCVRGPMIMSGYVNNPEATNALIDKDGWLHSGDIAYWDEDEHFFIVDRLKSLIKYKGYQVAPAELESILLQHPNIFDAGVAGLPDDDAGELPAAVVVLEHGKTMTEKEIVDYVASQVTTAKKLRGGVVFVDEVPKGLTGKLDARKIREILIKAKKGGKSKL
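Luminescence read by CCD imager after adding enzyme (10nM final) to wells holding compound, titrated in qHTS. Substrates 10uM each D-luciferin and ATP; buffer 50mM Tris acetate pH 7.5, 10mM Mg acetate, Tween-20, BSA.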
HEK293 tox: kills HEK 293 cells | HEK 293 viability, ATP luminescence (CellTiter-Glo), 48-72 h | Potency, µM (highest dose often 115 µM), for the others: at the highest dose activity change, negative = cytotoxicity, actives largely listed as inhibitors | actives 6.6% (n = 94,000); note: % is set by controls: 0 for no effect and ±100 for the full control effect; nearly all actives have a fitted effect of over 60% in size
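qHTS cytotoxicity; HEK 293, 250 cells/well; compound pinned; 48 or 72 hr, 37 degree Celsius, 5% CO2, 95% humidity; CellTiter-Glo, 10 min RT; luminescence (ATP).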
3T3 cytotox: kills NIH 3T3 cells. AID 1345082. Potency, µM (titrated, usually from 96.7 µM), without a hit: at the top dose activity change, negative = cytotoxicity, hits mostly inhibitors. NIH 3T3 viability, CellTiter-Glo ATP luminescence, 48-72 h. actives 4.3% (n = 94,000); note: % is set by controls: 0 for no effect and ±100 for the full control effect; nearly all actives have a fitted effect of over 55% in size
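Cytotoxicity is measured as loss of cellular ATP: NIH 3T3 cells (400/well) are exposed to compound for 48 or 72 hr at 37 °C, then CellTiter-Glo luminescence is imaged after 10 min at room temperature.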
GPT2 inh: blocks human glutamate pyruvate transaminase 2; actives 0.25% (n = 100,000); Recombinant GPT2, coupled pyruvate oxidase/HRP Amplex Red fluorescence; Q8TD30; AID 1671188; Potency, µM (doses to about 57.7 µM), for inactives: top-dose activity change, negative = inhibition, actives largely listed as inhibitors; note: % is set by controls: 0 for no effect and ±100 for the full control effect; nearly all actives have a fitted effect of over 60% in size
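Recombinant GPT2 (10ng/uL) with 250uM a-KG and 2mM L-alanine, 30 min at room temperature, in HEPES pH 7.5 buffer. Pyruvate detected by pyruvate oxidase/HRP/Amplex Red fluorescence after 30 min in the dark; AOA (50uM) as positive control.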
NPR1 antag: human Npr1 receptor antagonism. HEK293 hNpr1 GloSensor cGMP, ANP-stimulated luminescence. Potency, µM (titrated, usually from 46.3 µM), inactives show at the top dose activity change, negative = inhibition, actives largely listed as inhibitors. actives 1.6% (n = 76,000). AID 1347048; calls by dose curve; note: % is set by controls: 0 for no effect and ±100 for the full control effect; nearly all actives have a fitted effect of over 60% in size
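HEK293 cells stably expressing human Npr1 and cGMP GloSensor pGS-40F, loaded 2 h with 2% GloSensor reagent, given compound 30 min at room temperature. Luminescence read before and 20 min after 0.1 nM hNppA.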
NPR1 antag cnf: confirmation of human Npr1 natriuretic peptide receptor antagonists. HEK293 hNpr1 cGMP GloSensor luminescence, ANP-stimulated. Potency, µM (top dose mostly 57.6 µM), for inactives: at the top dose activity change, negative = inhibition, hits mostly inhibitors. shares compounds with NPR1 antag. actives 76% (n = 1,400); calls by dose curve; note: nearly all actives have a fitted effect of over 70% in size
NPR2 antag: antagonizes human Npr2, subtype selectivity check; HEK293 hNpr2 GloSensor cGMP luminescence, CNP-stimulated; shares compounds with NPR1 antag; Potency, µM (titrated, usually from 57.6 µM), for inactives: top-dose activity change, negative = inhibition, usual class: inhibitors; actives 67% (n = 1,400); calls by dose curve; note: nearly all actives have a fitted effect of over 70% in size
FLuc inh counter: counter-screen for Npr1 antagonists: firefly luciferase inhibitors; shares compounds with NPR1 antag; purified FLuc enzyme, luminescence, Km substrate; Potency, µM (titrated, usually from 57.6 µM), for the others: at the top dose activity change, negative = inhibition, most hits filed as inhibitors; actives 0.7% (n = 1,400); note: series mostly up to about 58 µM; 0% is about no effect
GloSensor cGMP: control cell line activity, Npr1 antagonist counter-screen; actives 69% (n = 1,400); Potency, µM (doses to about 57.6 µM), for the others: at the top dose activity change, negative = inhibition, actives largely listed as inhibitors; shares compounds with NPR1 antag; HEK293 GloSensor cGMP, SNP-stimulated, luminescence; calls by dose curve; note: % is set by controls: 0 for no effect and ±100 for the full control effect; nearly all actives have a fitted effect of over 70% in size
Numbers without * were called inactive; i = inactive; ? = inconclusive; · = not tested or not shown; [ ] = remark or other dose. Unless noted, calls come from the whole dose curve; as a rule, active = well fitted curve in the direction sought with a large enough effect; inconclusive = small, poorly fitted or top-dose-only effect, or another doubt; inactive = no such curve, though single readings can be large; an effect the other way counts as inactive or inconclusive. Potency is the fitted concentration of half-maximal effect.

SMILES | Luciferase inh | HEK293 tox | 3T3 cytotox | GPT2 inh | NPR1 antag | NPR1 antag cnf | NPR2 antag | FLuc inh counter | GloSensor cGMP
CCc1ccc(C(=O)N2CCC(c3n[nH]c(=O)n3Cc3ccc(C)cc3)CC2)cc1 | i | ? | ? | -0.4% | -5.4% | · | · | · | ·
COc1ccc(C2Cn3nnc(C(=O)N4CCN(C(=O)Cc5ccccc5Cl)CC4)c3CO2)cc1 (stereo unspecified) | i | ? | -0.3% | i | ? | 12.2µM* | 15.3µM* | 1.2% | 10.9µM*
COc1ccc(C(=O)N2CCC3(CC2)N=C(c2cccc(Br)c2)NO3)cc1F | i | ? | ? | i | ? | ? | ? | 6.3% | 27.3µM*
O=C(NCc1ccccc1Cl)c1nc2sccn2c1-c1ccc(F)cc1 | · | -9.4% | -30.7% | i | · | · | · | · | ·
COc1ccc(-c2cccc(C(=O)NCC(F)F)c2)nn1 | · | -7.4%[172 µM] | -21.2%[138 µM] | · | · | · | · | · | ·
O=C(Nc1cccc(Br)c1)C1CCN(c2cc(C(F)(F)F)ncn2)CC1 | i | 44.7µM* | ? | i | 11.2µM* | 21.7µM* | 21.7µM* | -1.2% | 24.3µM*
Cc1ccc(CNC(=O)c2ccc3c(c2)CN(Cc2ccc(N(C)C)cc2)CCO3)cc1 | i | ? | ? | -0.2% | 11.2µM* | 24.3µM* | 27.3µM* | 1.6% | 27.3µM*
Cc1ccc(C(=O)N2CCC(Cc3nc(-c4ccc(F)cc4)no3)CC2)cn1 | i | ? | ? | 0.7% | 1.12µM* | 1.37µM* | 1.93µM* | 2.3% | 1.53µM*
CC(C)C(=O)N1CCC(Oc2cnc3c(ccn3-c3cncnc3)c2)CC1 | i | -18.8%[172 µM] | ? | 0.6%[88.5 µM] | -0.3%[70.6 µM] | · | · | · | ·
CN(Cc1cccnc1)c1ccc2ncc(Nc3ccc(C(F)(F)F)cc3)n2n1 | i | 44.7µM* | ? | -8.7%[88.5 µM] | 25.1µM* | 22.2µM* | 31.4µM* | 2.3%[86.2 µM] | 22.2µM*
O=C(C1Cn2cccc2C(=O)N1Cc1ccccc1)N1CCN(c2ncccn2)CC1 (stereo unspecified) | i | 4.4% | -27.1% | i | -16.4% | · | · | · | ·
O=C(c1ccccc1Cl)N1CCCC(C(=O)N2CCC(N3CCOCC3=O)CC2)C1 (stereo unspecified) | · | -0.7% | -17.0% | i | · | · | · | · | ·
CCNC(=O)CC1=CSC2=NC(C)=C(C(=O)Nc3ccccc3)C(c3ccc(F)cc3)N12 (stereo unspecified) | i | ? | -11.6% | i | ? | ? | -27.7% | -1.6% | -17.8%
COc1ccccc1-n1c(=O)c(C(=O)N2CCN(C(=O)C3CCCC3)CC2)nc2cccnc21 | · | 4.4% | -11.6% | i | · | · | · | · | ·
O=C(COc1ccccc1)N1CCN(C(=O)c2nnn3c2COC(c2ccccc2)C3)CC1 (stereo unspecified) | i | ? | ? | i | -21.1% | · | · | · | ·
CN(C)c1ccc(C(=O)N[C@H]2CO[C@H]3[C@@H]2OC[C@@H]3n2nnnc2Oc2cccc(N(C)C)c2)cc1 | i | ? | -27.9% | 2.1% | 11.2µM* | 13.7µM* | 15.3µM* | -3.0% | 12.2µM*

Assay outcomes deposited in PubChem by National Center for Advancing Translational Sciences (NCATS).
